The results in this text go back to PubChem BioAssay.

The list shows a part of the results. Results filed as inconclusive are left out. Calls of active or inactive are those of the source.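 The calls were made as follows, unless noted: active = thallium entry rate above the same plate's blocked-transporter control wells by more than 3 SD; inconclusive = the two repeat wells disagree; inactive = the rest.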

Assay [1] concerns the target Solute carrier family 12 member 5 (Homo sapiens) (UniProt Q9H2X9). Nature of the assay: KCC2 modulators in sodium-free buffer, confirmation, cell-based, HEK293 KCC2, thallium flux, secondary assay (AID 1713;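 active = thallium flux slope above the same plate's solvent-only control mean plus 3 SD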). Particulars: FluoZin2 fluorescence, at 10 µM, stronger effect = higher value.
The next assay in a line: PubChem AID 1714.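 Also: raw slope of fluorescence over initial fluorescence between 10 and 20 s after thallium.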 Particulars: HEK293-KCC2 + bumetanide/ouabain, thallium flux FluoZin2; at 10 µM; stronger effect = higher value.
The target in assay [2] is Solute carrier family 12 member 5 (Homo sapiens) (UniProt Q9H2X9). Nature of the assay: KCC2 modulators without ouabain present, confirmation, cell-based, HEK293 KCC2, thallium flux, FluoZin2, secondary assay 2 (AID 1715;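 active = thallium flux slope more than 3 SD above or below the plate's solvent-only control mean, mostly below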;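 also: raw slope with 0.1% DMSO as baseline and bumetanide as block control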). Particulars: HEK293-KCC2, thallium flux FluoZin2 fluorescence; at 10 µM; actives lie on both sides; F/F0 rise rate, 10–20 s post-thallium.
Sequence of Solute carrier family 12 member 5 (Homo sapiens) (Q9H2X9 whole entry, looked up): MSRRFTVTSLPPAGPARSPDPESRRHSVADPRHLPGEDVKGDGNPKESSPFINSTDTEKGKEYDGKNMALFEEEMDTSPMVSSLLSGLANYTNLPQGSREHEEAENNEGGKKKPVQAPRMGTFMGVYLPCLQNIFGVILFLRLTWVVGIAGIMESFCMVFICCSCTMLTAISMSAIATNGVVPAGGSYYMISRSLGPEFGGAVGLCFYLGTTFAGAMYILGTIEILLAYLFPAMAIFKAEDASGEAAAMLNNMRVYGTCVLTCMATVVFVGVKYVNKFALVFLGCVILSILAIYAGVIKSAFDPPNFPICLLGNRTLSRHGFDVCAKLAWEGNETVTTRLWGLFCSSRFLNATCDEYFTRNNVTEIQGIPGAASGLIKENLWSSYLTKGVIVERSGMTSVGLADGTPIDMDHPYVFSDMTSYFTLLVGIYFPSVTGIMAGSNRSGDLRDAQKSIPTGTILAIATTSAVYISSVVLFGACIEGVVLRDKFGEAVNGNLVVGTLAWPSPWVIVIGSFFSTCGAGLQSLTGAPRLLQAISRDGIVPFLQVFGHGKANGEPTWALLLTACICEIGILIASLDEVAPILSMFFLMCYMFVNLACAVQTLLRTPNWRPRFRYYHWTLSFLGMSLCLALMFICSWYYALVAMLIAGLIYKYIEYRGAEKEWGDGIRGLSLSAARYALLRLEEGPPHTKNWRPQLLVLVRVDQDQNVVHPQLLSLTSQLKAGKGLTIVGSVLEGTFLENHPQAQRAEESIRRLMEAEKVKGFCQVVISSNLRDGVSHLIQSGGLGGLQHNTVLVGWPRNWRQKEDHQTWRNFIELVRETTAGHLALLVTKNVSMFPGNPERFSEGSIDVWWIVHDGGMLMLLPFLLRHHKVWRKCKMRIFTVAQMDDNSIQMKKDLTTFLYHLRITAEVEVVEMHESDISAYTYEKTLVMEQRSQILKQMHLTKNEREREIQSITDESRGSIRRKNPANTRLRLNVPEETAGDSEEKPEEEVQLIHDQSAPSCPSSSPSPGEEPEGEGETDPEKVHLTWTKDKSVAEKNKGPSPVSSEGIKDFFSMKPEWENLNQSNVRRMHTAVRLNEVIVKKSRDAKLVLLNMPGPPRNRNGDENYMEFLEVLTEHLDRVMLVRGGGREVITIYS
For assay [3] the target is unchanged. Nature of the assay: KCC2 inhibitors and activators, ouabain retest, confirmation, HEK-KCC2 cells (AID 1717;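 active = thallium flux slope beyond 3 SD from same-plate DMSO control mean in most replicates, usually higher, sometimes lower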;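 also: slope of initial-normalized fluorescence between seconds 10 and 20 after thallium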). Conditions: HEK293-KCC2, thallium flux FluoZin2 fluorescence, at 10 µM, bidirectional: low = inhibitor, high = activator.
Assay [4] can be described thus: native HEK Tl+ uptake effects, second counter-screen – HEK cells, counterscreen 2, counter-screen for KCC2 modulator project, confirmation (AID 1718;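 active = thallium flux slope above the same plate's solvent-control mean plus 3 SD in both duplicate wells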;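 also: run without ouabain in cells lacking the KCC2 cotransporter; slope of fluorescence scaled to its starting value between 10 and 20 s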). Particulars: HEK293 parental, thallium flux FluoZin-2 fluorescence slope; at 10 µM. On the technique in general: A counterscreen serves to expose hits that act by an unwanted route or on another target.
Assay [5] is described as follows: thallium flux modulation in parental HEK cells, confirmation, counter-screen for KCC2 modulator project, cell-based, counterscreen 1 (AID 1716;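 active = thallium flux rate significantly above the same plate's solvent-only control wells, beyond their mean plus 3 SD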). Particulars: HEK293 parental cells, thallium flux FluoZin2, ouabain; at 10 µM; baseline-ratio fluorescence slope, 10–20 s after thallium.
The nature of assay [6]: inhibitors of TNFa-induced NFkB p65 translocation, primary screen, imaging, HUVEC, MLSMR starter and 10KST1 sets (AID 438;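 active = inhibition above 20% together with a positive visual image hit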;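 also: compound added about 3h40 before a 20 min TNFalpha stimulation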;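 as to inhibition: signal is the nuclear over cytoplasmic p65 intensity ratio per well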). Particulars: HUVEC TNFa-induced p65 nuclear translocation; cell count: measured here: nuclei count (cytotoxicity indicator), at 2.08 µM; inhibition: at 2 µM, stronger effect = higher value, 0% TNFa-plus-vehicle, 100% no-TNFa wells.
Assay [7] in a line: inhibitors of mutant huntingtin aggregation, primary screen, imaging, exon1htt(103Q)mCFP cells, high-content imaging (AID 483;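 active = visual image review flags a hit and inhibition of aggregation exceeds 20%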;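 also: compound exposure lasted 3 days before fixation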;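 as to nuclei count: percent of the per-plate median nuclei count of sample wells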). Conditions: exon1htt(103Q)mCFP cell line, aggregate imaging, at 2 µM; inhibition of aggregation: stronger effect = higher value; nuclei count: measured here: cell count, toxicity.
Assay [8] is described as follows: inhibitors of E-selectin induction by TNFa, primary screen, imaging, HUVEC, immunofluorescence, MLSMR starter and 10KST1 sets (AID 487;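 active = visually confirmed hit in the image check and inhibition above 20%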;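 as to inhibition: signal is fraction of cell area covered by stained E-selectin grains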;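 as to nuclei count: 100% = median nuclei count of all wells on the same plate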). Conditions: HUVEC TNFalpha-induced E-selectin immunofluorescence imaging, at 2 µM; inhibition: stronger effect = higher value; nuclei count: measured here: cell number, toxicity.
For assay [9], the target named is Voltage-gated potassium channel subunit beta-2 (Rattus norvegicus) (UniProt P62483). The experiment in a line: KvBeta enzyme negative modulators, primary screen, biochemical, NADPH fluorescence (AID 622;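 active = fluorescence slope higher than the sample average by over 3 SD, cut at about -0.22 in these data, passing the limit was not always enough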;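 also: slope of raw intensity against log time taken from 70 to 1610 s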). Particulars: recombinant KvBeta, 4-cyanobenzaldehyde reduction, at 10 µM, stronger effect = higher value.
Sequence of Voltage-gated potassium channel subunit beta-2 (Rattus norvegicus) (P62483 whole entry, looked up): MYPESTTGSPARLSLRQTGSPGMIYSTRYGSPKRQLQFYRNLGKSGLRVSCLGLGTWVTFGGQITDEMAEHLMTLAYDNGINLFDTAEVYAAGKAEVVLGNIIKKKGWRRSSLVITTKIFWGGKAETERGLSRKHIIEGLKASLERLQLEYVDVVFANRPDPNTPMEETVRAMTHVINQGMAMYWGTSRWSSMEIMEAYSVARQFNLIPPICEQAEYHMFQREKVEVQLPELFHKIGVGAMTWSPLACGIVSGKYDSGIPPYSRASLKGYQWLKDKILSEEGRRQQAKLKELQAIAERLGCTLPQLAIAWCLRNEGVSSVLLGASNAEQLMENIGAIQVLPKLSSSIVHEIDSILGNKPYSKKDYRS
The target is the same in assay [10]. The experiment in a line: KvBeta positive modulators, primary screen, biochemical, NADPH fluorescence (AID 623;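 active = NADPH fluorescence slope more negative than the mean of all samples by about 3 SD, 99.7% confidence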;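 also: fluorescence intensity change per second fitted from 20 to 320 s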). Conditions: Recombinant KvBeta, NADPH fluorescence decrease slope, 10 min; at 10 µM; stronger effect = lower value.
Assay [11] addresses Alpha-2C adrenergic receptor (Homo sapiens) (UniProt P18825). The experiment in a line: modulators of alpha2C/GIRK thallium flux, primary screen, cell-based, HEK293 alpha2C/GIRK1/2 (AID 624;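 active = fluorescence slope after compound addition differing from the mean of all screened samples at 99.7% confidence, in either direction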;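 also: slope of fluorescence ratio to pre-addition baseline per second over 15 to 24 s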). Conditions: thallium flux BTC fluorescence, at 10 µM, actives lie on both sides.
Assay [12] is described as follows: inhibitors of Sendai virus-induced IRF3 signaling, primary screen, TLR/RLR signaling modifier project, cell-based, Sendai virus stimulus, luciferase, 10K MLSCN set (AID 602276;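 active = inhibition at or above 50% at 10 µM; inactive = inhibition below 50%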;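 also: firefly luciferase from ISG56 promoter only with Renilla not read in this screen; 0% = Sendai virus plus DMSO and 100% = medium plus DMSO without virus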). Conditions: HEK293 RL24 IRF3 luciferase reporter, at 10 µM, stronger effect = higher value. For orientation: In a reporter assay the amount or activity of a reporter protein is the signal.
Assay [13] in a line: inhibitors of poly I:C-induced TLR3 signaling, primary screen, cell-based, poly I:C stimulus, luciferase, 10K MLSCN set (AID 602277;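 active = inhibition of the reporter signal at or above 50%; inactive = inhibition below 50%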). Particulars: HEK293-TLR3 RL24 IRF3 luciferase reporter, at 10 µM, stronger effect = higher value.

Sequence of Alpha-2C adrenergic receptor (Homo sapiens) (P18825 whole entry, looked up): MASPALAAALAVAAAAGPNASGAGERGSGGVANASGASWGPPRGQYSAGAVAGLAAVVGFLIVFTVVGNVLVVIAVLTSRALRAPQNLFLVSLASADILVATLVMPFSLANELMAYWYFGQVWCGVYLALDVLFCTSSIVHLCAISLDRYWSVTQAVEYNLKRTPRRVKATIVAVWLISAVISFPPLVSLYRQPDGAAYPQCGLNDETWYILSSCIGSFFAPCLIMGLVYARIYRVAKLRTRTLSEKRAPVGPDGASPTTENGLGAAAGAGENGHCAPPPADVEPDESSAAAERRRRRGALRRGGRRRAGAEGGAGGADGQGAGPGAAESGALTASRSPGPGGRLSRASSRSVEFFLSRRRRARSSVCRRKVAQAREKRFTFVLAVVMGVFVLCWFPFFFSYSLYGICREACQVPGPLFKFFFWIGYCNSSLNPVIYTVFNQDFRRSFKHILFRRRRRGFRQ

On to `Cc1ccccc1NC(=S)NNC(=O)c1cccc(Br)c1`, for which the normalised thallium flux (F/F0 slope) in assay [1] is 0.0117 (inactive). Also, the normalized thallium flux in “PubChem AID 1714” is 0.028 (active); in assay [2], 0.0325 (inactive). Further, in assay [3], the raw Tl+ flux slope (below DMSO = inhibition, above = activation) is 0.0311 (active). Besides, in assay [4], the thallium flux slope was 0.0126 (inactive).

Consider `Cc1ccc(N=Cc2c(O)n(-c3nccs3)c(=O)c3ccccc23)c(C)c1`, for which, in [1], the normalised thallium flux (F/F0 slope) was 0.000176 (active). Also, the figures for the normalized thallium flux (in the assay “PubChem AID 1714”; in assay [2]) were -0.00484 (active) and 0.0195 (active), respectively. Further, the raw Tl+ flux slope (below DMSO = inhibition, above = activation) in assay [3] was 0.0222 (active). Besides, the thallium flux slope in assay [4] was 0.00674 (active).

Regarding `CC1Cc2ccccc2N1C(=O)CSc1nc2ccccc2o1` (configuration not stated), the normalised thallium flux (F/F0 slope) in assay [1] is 0.00599 (inactive). For the same compound, the normalized thallium flux in the assay “PubChem AID 1714” is 0.0054 (inactive). For the same compound, the raw Tl+ flux slope (below DMSO = inhibition, above = activation) in [3] was 0.0143 (active). Also, the thallium flux slope in assay [4] is 0.00901 (inactive).

In the case of `COc1cc(OC)cc(C(=O)NCCSCc2ccco2)c1`, in assay [1], the normalised thallium flux (F/F0 slope) was 0.00951 (inactive). Further, the normalized thallium flux was 0.00654 (inactive) in the assay “PubChem AID 1714” and 0.0289 (inactive) in assay [2]. For the same compound, the raw Tl+ flux slope (below DMSO = inhibition, above = activation) in [3] was 0.0187 (inactive). For the same compound, the thallium flux slope in assay [4] is 0.0101 (inactive).

Turning to `Cn1c(CCCOc2ccc(Cl)cc2Cl)n[nH]c1=S`, the normalised thallium flux (F/F0 slope) in assay [1] is 0.00558 (inactive). Besides, the results for the normalized thallium flux (in the assay “PubChem AID 1714”; in assay [2]) were 0.00856 (active) and 0.0217 (active), respectively. Besides, in [3], the raw Tl+ flux slope (below DMSO = inhibition, above = activation) was 0.0131 (active). In addition, in [4], the thallium flux slope is 0.00939 (inactive).

As to `O=C(c1cc(-c2ccc(O)cc2)on1)N1CCCc2ccccc21`, the normalised thallium flux (F/F0 slope) in [1] is 0.00967 (inactive). Also, the normalized thallium flux in “PubChem AID 1714” was 0.00639 (inactive). Besides, the thallium flux rate (normalised fluorescence) in [5] is 0.00346 (inactive). For the same compound, in assay [3], the raw Tl+ flux slope (below DMSO = inhibition, above = activation) was 0.0175 (active). Moreover, the thallium flux slope in assay [4] is 0.0111 (inactive).

`CC(C)n1cnc2c(Nc3cccc(Cl)c3)nc(N(CCO)CCCO)nc21`: the normalised thallium flux (F/F0 slope) in [1] was 0.00575 (inactive). Moreover, the normalized thallium flux was 0.00472 (inactive) in “PubChem AID 1714” and 0.0232 (active) in assay [2]. In addition, in assay [5], the thallium flux rate (normalised fluorescence) is 0.0075 (inactive). In addition, the thallium flux slope in [4] is 0.0113 (inactive).

Regarding `Oc1c(Cl)cc(Cl)c(Cl)c1Cc1c(O)c(Cl)cc(Cl)c1Cl`, in assay [1], the normalised thallium flux (F/F0 slope) is 0.0104 (inactive). The figures for the normalized thallium flux (in the assay “PubChem AID 1714”; in assay [2]) were 0.0366 (active) and 0.0364 (inactive), respectively. Besides, the thallium flux slope in assay [4] is 0.0102 (inactive).

Turning to `O=S(=O)(c1cccc(S(=O)(=O)N2CCC(n3nnc4ccccc43)CC2)c1)N1CCCCC1`, the normalised thallium flux (F/F0 slope) in assay [1] was 0.00996 (inactive). Also, the normalized thallium flux in “PubChem AID 1714” is 0.00678 (inactive). The thallium flux rate (normalised fluorescence) in assay [5] was 0.00751 (inactive). For the same compound, the raw Tl+ flux slope (below DMSO = inhibition, above = activation) in assay [3] is 0.0174 (active).

For `O=C(Oc1c(-c2ccco2)oc2ccccc2c1=O)c1cccnc1`, the normalised thallium flux (F/F0 slope) in assay [1] was 0.0222 (active). Moreover, the normalized thallium flux is 0.0675 (active) in the assay “PubChem AID 1714” and 0.0399 (inactive) in assay [2]. Moreover, the raw Tl+ flux slope (below DMSO = inhibition, above = activation) in assay [3] was 0.0573 (active).

With `Cc1cc(C)c2cc(CN(Cc3cccs3)Cc3nnnn3CC3CCCO3)c(=O)[nH]c2c1` (configuration not stated), the normalised thallium flux (F/F0 slope) in assay [1] was 0.0146 (inactive). Further, the normalized thallium flux in “PubChem AID 1714” was 0.0043 (inactive). In [5], the thallium flux rate (normalised fluorescence) is 0.00572 (active). Further, in assay [3], the raw Tl+ flux slope (below DMSO = inhibition, above = activation) is 0.0137 (active). Moreover, in assay [4], the thallium flux slope is 0.00821 (inactive).

For orientation: inhibition means the drop in the measured response relative to a control, in per cent. Turning to `O=C(C1CCN(c2nnc(-n3cccc3)s2)CC1)N1CCc2ccccc2C1`, the cell count in assay [6] turned out to be 479. In addition, the inhibition is -5% (inactive) in assay [6], -9.9% (inactive) in [8], 0.226% (inactive) in assay [12] and 24.9% (inactive) in [13]. Moreover, in assay [7], the inhibition of aggregation was -15.5% (inactive). The nuclei count in [7] worked out at 65.3%; in assay [8] it was 104%. In [9], the fluorescence slope is -0.605 (inactive). The NADPH fluorescence slope in assay [10] was -3.9e-05 (inactive). Also, the slope in assay [11] is 0.00552 (inactive). Also, the normalised thallium flux (F/F0 slope) in assay [1] was 0.00728 (inactive). For the same compound, the values for the normalized thallium flux (in the assay “PubChem AID 1714”; in assay [2]) were 0.00506 (inactive) and 0.0245 (active), respectively. Also, the thallium flux rate (normalised fluorescence) in [5] is 0.00773 (inactive). The thallium flux slope in assay [4] is 0.0107 (inactive).
